# From PubChem BioAssay (NCI)
# Several values for one entry are separate records, joined by “and”; a condition that tells them apart may be missing. Identical values can stand only once. Compounds without any hit were thinned out: in the full panel of roughly 83,000, 20% have a hit.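 Compound tested at a single concentration for 48 hours in 96-well plates; a percent growth value below 10 was scored as active.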 Unmarked numbers belong to inactive results. Activity calls are given as the source filed them.
# Tested on: MDA-MB-468 breast
# Assay: NCI-60 one-dose screen, 48 h (100 = growth as untreated, 0 = no growth, -100 = all killed)
# Conditions: 10 µM unless noted
row,SMILES,growth
1,O=S(=O)(c1ccc(O)cc1)c1ccccc1O,108%
2,Cc1cc(C)c(C[N+](C)(C)C)c(C)c1C,16.1%
3,CN[C@@]1(c2ccccc2Cl)CCCC[C@@H]1NCC1CCCO1 (stereo not given in full),96.3%
4,COC(=O)[C@@H](C)C[C@H](Cc1ccccc1)NC(=O)c1csc([C@@H](C[C@H](C(C)C)N(C)C(=O)[C@H](C)NC(=O)[C@H]2CCCN2C)OC(C)=O)n1,25.8%
5,COc1ccc2c(c1)c(-c1nc(-c3cn(C)c4ncccc34)cs1)cn2CCN1CCOCC1,45.8%
6,C/C(=C(\c1ccc(OCCN2CCOCC2)cc1)c1ccc(OC(=O)Cc2ccccc2)cc1)c1ccc(Cl)cc1,78.8%
7,CC[C@@H](C)/C=C(C)/C=C/C(=O)c1c(O)c(-c2ccc(O)cc2)cn(O)c1=O,-25% (active)
8,[Cl][Hg][c]1cc(Br)cc(Br)c1,7.71% (active)
9,COCC1OC2OC3C(COC)OC(OC4C(COC)OC(OC5C(COC)OC(OC6C(COC)OC(OC7C(COC)OC(OC8C(COC)OC(OC1C(O)C2O)C(O)C8O)C(O)C7O)C(O)C6O)C(O)C5O)C(O)C4O)C(O)C3O (stereo not given) (tested in a mixture with another compound),105%
10,Cn1cc(C=O)c2nccnc21,98.1%
11,CCC(/C=C(C)/C=C/C(=O)c1c(O)c(-c2ccc(O)cc2)c[nH]c1=O)CO (stereo not given),98.5%
12,CC(C)COC(C[N+](=O)[O-])C(Cl)(Cl)Cl (stereo not given),112%
13,O=P1(N(CCCl)CCCl)NCCCO1 (stereo not given),108%
14,O=[N+]([O-])CC(c1ccccc1Cl)c1c(-c2ccccc2)[nH]c2ccccc12 (stereo not given),7.39% (active)
15,COc1cc2c(O[C@@H]3OC[C@H](O)[C@H](O)[C@H]3O)c3c(c(-c4ccc5c(c4)OCO5)c2cc1OC)C(=O)OC3,59.3%
16,CNC(=O)Oc1cc(C(C)C)ccc1Sc1ccc(C(C)C)cc1OC(=O)NC,56.5%
17,ClCCN(CCCl)c1nc(Cl)c(C2CC(c3ccccc3)=NN2c2ccccc2)s1 (stereo not given),75.4%
18,CC(=O)O[C@H](C[C@H](C(C)C)N(C)C(=O)[C@@H](NC(=O)[C@H]1CCCN1C)C(C)C)c1nc(C(=O)N[C@@H](Cc2ccccc2)C[C@H](C)C(=O)O)c(C)s1,18.7%
19,CC(=O)O[C@@H]1C[C@H]2O[C@@H]3C=C(C)CC[C@]3(C)[C@]1(C)[C@]21CO1,39.3%
20,CC(=O)O[C@H]1C(=O)[C@@]2(C)[C@H]([C@H](OC(=O)c3ccccc3)[C@]3(O)C[C@H](OC(=O)[C@H](OC(=O)OCC4COC(C)(C)O4)[C@@H](NC(=O)c4ccccc4)c4ccccc4)C(C)=C1C3(C)C)[C@]1(OC(C)=O)CO[C@@H]1C[C@@H]2O (stereo not given in full),2.65% (active)

row,SMILES,growth
1,O=C1NC2(CCNCC2)Nc2ccccc21,98.8%
2,OB([O][Hg][c]1ccccc1)[O][Hg][c]1ccccc1,-71.2% (active)
3,c1ccc(Nc2nc(-c3ccccc3)c[se]2)cc1,49.8%
4,CCOc1ccc(/C=C/[N+](=O)[O-])cc1,35.4%
5,CC1(C)CC2(CC(C)(C)c3cc(O)c(O)cc32)c2cc(O)c(O)cc21,83.1%
6,NS(=O)(=O)c1nc[nH]c1[N+](=O)[O-],103%
7,O=C(NC1=NCC[Se]1)c1ccccc1O,93.1%
8,CCCCCCCOC(C(=O)OCCN(CC)CC)(c1ccccc1)c1ccccc1,79.7%
9,O=C(Nc1ccc([N+](=O)[O-])cc1)C(Cl)(Cl)Cl,96.5%
10,COc1cccc2c1c(C(=O)C(=O)Nc1cc(C)no1)cn2Cc1ccc(F)cc1,48.4%
11,COC(=O)[C@@H](C)C[C@H](Cc1ccccc1)NC(=O)c1cccc([C@@H](C[C@H](C(C)C)N(C)C(=O)[C@@H](NC(=O)[C@H]2CCCCN2C)C2CC2)OC(C)=O)n1,35.3%
12,C[C@]12C[C@H](c3ccoc3)OC(=O)[C@H]1CC[C@@]1(C)[C@@H]2[C@H]2C=C[C@]1(O)C(=O)O2,105%
13,O=C1CN=C(c2ccc(Cl)cc2)c2sccc2N1,104%
14,C=CC(O)CN1CC1CC (stereo not given),105%
15,C[C@@H]1CCC/C=C/[C@H]2C[C@@H](O)C[C@@H]2[C@@H](O)/C=C/C(=O)O1,-21.4% (active)
16,COc1ccn(C)c(=O)c1C#N,102%
17,O=C(N/N=C\c1ccc(N(CCCl)CCCl)cc1Cl)c1cccnc1,-69.6% (active)
18,CC(=O)c1cccc(S(=O)(=O)F)c1,93.6%
19,CC(C)c1cccc(C(C)C)c1O,101% and 94.3%
20,CCC[CH2][Sn]([CH2]CCC)([CH2]CCC)[O]c1ccc(Cl)cc1Cl,-98.7% (active)
